Reference: PubChem BioAssay (NCI)
Compounds without any hit were thinned out: in the full panel of roughly 83,000, 20% have a hit.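 Compound tested at a single concentration for 48 hours in 96-well plates; a percent growth value below 10 was scored as active.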 A number with no mark means an inactive call. The source made the active and inactive calls.

Key:
Assay in all cases: NCI-60 one-dose screen, 48 h (100 = growth as untreated, 0 = no growth, -100 = all killed)
Details in all cases: 10 µM unless noted
RPMI-8226 leukemia = test system: RPMI-8226 leukemia
OVCAR-8 ovarian = test system: OVCAR-8 ovarian
OVCAR-5 ovarian = test system: OVCAR-5 ovarian
SK-OV-3 ovarian = test system: SK-OV-3 ovarian
IGROV1 ovarian = test system: IGROV1 ovarian
OVCAR-3 ovarian = test system: OVCAR-3 ovarian
HS 578T breast = test system: HS 578T breast
NCI/ADR-RES ovarian = test system: NCI/ADR-RES ovarian
T-47D breast = test system: T-47D breast
BT-549 breast = test system: BT-549 breast
MDA-MB-435 melanoma = test system: MDA-MB-435 melanoma
SW-620 colon = test system: SW-620 colon
MCF7 breast = test system: MCF7 breast
HCT-116 colon = test system: HCT-116 colon
HCC-2998 colon = test system: HCC-2998 colon
KM12 colon = test system: KM12 colon
OVCAR-4 ovarian = test system: OVCAR-4 ovarian

Row | Compound | growth (RPMI-8226 leukemia) | growth (OVCAR-8 ovarian) | growth (OVCAR-5 ovarian) | growth (SK-OV-3 ovarian) | growth (IGROV1 ovarian) | growth (OVCAR-3 ovarian) | growth (HS 578T breast) | growth (NCI/ADR-RES ovarian) | growth (T-47D breast) | growth (BT-549 breast) | growth (MDA-MB-435 melanoma) | growth (SW-620 colon) | growth (MCF7 breast) | growth (HCT-116 colon) | growth (HCC-2998 colon) | growth (KM12 colon) | growth (OVCAR-4 ovarian)
1 | COc1cc(-c2csc(NC(=O)Nc3ccc(Cl)cc3)n2)cc(OC)c1OC | 8.27% (active) | 10.4% | 76.9% | 53.5% | 42.6% | 19.4% | 58.9% | 7% (active) | -7.45% (active) | 31.9% | 18.1% | 42.1% | 8.71% (active) | 17.8% | 38.9% | 13.4% | –
2 | C=C(C)[C@@H]1CC[C@]2(C(=O)O)CC[C@]3(C)[C@H](CC[C@@H]4[C@@]5(C)C[C@@H](CC#Cc6ccccc6)C(=O)C(C)(C)[C@@H]5CC[C@]43C)[C@@H]12 | 15.3% | 26.5% | 65.4% | 42.9% | 61.1% | 17.9% | 55.4% | 42.1% | 22.5% | 40.7% | 66.8% | 27.3% | 15.5% | 9.07% (active) | 29% | 27.9% | –
3 | C=C1C(=O)O[C@H]2[C@H]1CC/C(COC(=O)c1cccnc1)=C\CC[C@@]1(C)O[C@@H]21 | 28.5% | 86.4% | 73.8% | 86.1% | 64.8% | 26.4% | 89.9% | 93.5% | 55.7% | 68.4% | 49.7% | 17.7% | 21.4% | 15.9% | 108% | 109% | –
4 | O=C(O)c1ccc(-n2cc(/C=N/Nc3ccc(Cl)cc3Cl)c(-c3ccccc3)n2)cc1 | 83.2% | 98.6% | 107% | 89.4% | 89% | 88.7% | 107% | 92.3% | 70.7% | 79.3% | 95.5% | 96.3% | 69.8% | 76.8% | 101% | 83.4% | –
5 | O=C1Nc2ccc(Br)cc2/C1=N\N=C/c1cn(Cc2ccccc2)c2ccccc12 | 95.9% | 96.1% | 28.3% | 76.2% | 80.7% | 109% | 80.9% | – | 89.6% | 105% | 105% | 99% | 83.2% | 93.7% | 106% | 96.2% | –
6 | O=C(O)c1cc(N=Nc2ccc(-c3ccc(N=Nc4c(S(=O)(=O)O)cc5ccc(Nc6ccccc6)cc5c4O)cc3)cc2)ccc1O | 104% | 107% | 109% | 98.4% | 100% | 103% | 106% | 104% | 89.1% | 115% | 106% | 102% | 92.3% | 105% | 89.8% | 99.6% | –
7 | CC(=O)Nc1nc2c(c(N)c1C#N)C(c1cccc(Cl)c1)C1=C(CCCC1=O)N2c1sc2c(c1C#N)CCCC2 (stereo unspecified) | 22% | 37% | 87.1% | 54.7% | 59.4% | 56.1% | 73.7% | 46.7% | 36.7% | 45.9% | 65.5% | 80.3% | 20.7% | 33.3% | – | 49.1% | –
8 | COc1ccc(C2C(c3ccccc3)C(=O)N2c2cc(OC)c(OC)c(OC)c2)cc1I (stereo unspecified) | -9.86% (active) | 16.7% | 35.9% | 6.66% (active) | 20.6% | 12% | 22.1% | 9.97% (active) | 69.7% | 12% | 2.2% (active) | 23.7% | 8.53% (active) | 3.14% (active) | 31.8% | 15.3% | –
9 | COc1ccc(-c2nnc(N3CCN(C(=O)CN4CCN(c5ccccc5)CC4)CC3)nc2-c2ccc(OC)cc2)cc1 | -58.3% (active) | 42% | 78.6% | 74.4% | 34.3% | 33.8% | 55.4% | 42.1% | 16.8% | -16.1% (active) | 22.7% | 35.7% | 11.7% | 8.34% (active) | 22.2% | 16.8% | –
10 | COc1cc(C(=O)N2CCN(c3ccccc3OC)CC2)c(NC(=O)c2cnccn2)cc1OCc1ccccc1 | 65.9% | 91.1% | 90.8% | 90.2% | 63.9% | 92.7% | 103% | 78.9% | 66.8% | 97.6% | 95.1% | 101% | 109% | 87.8% | 87.3% | 90.7% | –
11 | C=C(C)[C@@H]1CCC=C2CC[C@]3(C)[C@H](CC[C@@H]4[C@@]5(C)CCCNC(C)(C)[C@@H]5CC[C@]43C)[C@H]21 | -11.9% (active) | 3.48% (active) | 56.4% | 112% | 23.5% | 41.2% | 97.2% | 55.1% | 60.2% | 89.2% | 16.8% | -50.2% (active) | 0.921% (active) | -54.8% (active) | – | 19.9% | –
12 | Cc1cccc(C)c1Nc1nnc(-c2ccc(F)cc2)o1 | 109% | 109% | 93.9% | 102% | 97.9% | 93.6% | 108% | 97.8% | 110% | 107% | 103% | 98.1% | 96.6% | 101% | 99.4% | 89.2% | –
13 | Cc1cc(C)c2nc(Nc3nc(C)c(C)c(=O)[nH]3)nc(C)c2c1 | -17.1% (active) | 15.5% | 48.8% | 7.87% (active) | 9.55% (active) | 5.78% (active) | 21.2% | 40.8% | 18.9% | 9.69% (active) | 15.7% | 9.96% (active) | 3.09% (active) | 3.76% (active) | 21.9% | 11.3% | –
14 | CCCCC1=c2c([nH]c3ccc(OC)cc23)=NC2C=CC=NC12 (stereo unspecified) | 56.8% | 101% | 106% | 113% | 69.9% | 114% | 92.3% | 96.6% | 38.8% | 98.9% | 93.4% | 98.5% | 13.5% | 74.8% | 97.1% | 38.9% | –
15 | c1ccc(-c2n(Cc3ccc4ccccc4n3)cc[n+]2Cc2ccc3ccccc3n2)cc1 | 0.454% (active) | 33.6% | 70.5% | 48.9% | 33.9% | 28.8% | 60.4% | 105% | 9.75% (active) | 28% | 15.4% | 37.5% | – | – | 26.6% | 15.8% | –
16 | O=C(O)c1cn(C2CC2)c2cc(N3CCN(C(=O)CSc4nnc(-c5ccc(Cl)cc5)n4-c4ccccc4)CC3)c(F)cc2c1=O | 102% | – | 121% | 79.8% | 107% | 110% | 101% | 104% | 77.9% | 99.1% | 102% | 109% | 110% | 103% | 102% | 103% | 110%
17 | CC(C)(C#N)c1cc(F)cc(C(=O)Nc2cc(Nc3ncccc3-c3ncnc4nc[nH]c34)ccc2F)c1 | 23.7% | 41.1% | 37% | 63.7% | 15.4% | 55.2% | 39.9% | 37.1% | 42.8% | 39.7% | 48% | 28.7% | 58.1% | 19.2% | 27.3% | 36% | –
18 | CC(=O)c1cc2c(N)c(C(=O)Nc3ccccn3)sc2nc1C | 99.2% | 103% | 89.4% | 48.3% | 92.8% | 92.2% | 74.2% | – | 94.5% | 98.6% | 5.72% (active) | 96.9% | 73.2% | 93.3% | – | 89.3% | –
